# From PubChem BioAssay AID2685 (National Center for Advancing Translational Sciences (NCATS), 2010)
# Among all 320,000 compounds or so, about 2,100 (0.66%) were called active. Roughly 53% stayed inconclusive and do not appear here. Calls follow the shape of the dose curve; as a rule, active = well fitted inhibition curve with a large enough effect in the signal ratio, with a control signal flat (not every such curve was filed as active); inconclusive = small, poorly fitted or top-dose-only effect, or effect the other way, or a change in a side signal; inactive = flat fitted curve, though single readings scatter; the % refers to the signal ratio. This excerpt belongs to a sample that is enriched for actives.
# Assay: qHTS Assay for Lipid Storage Modulators in Drosophila S3 Cells;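 as to cell number change: cells counted by Cell Tracker Red CMTPX staining in the red channel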; as to lipid storage change, negative = inhibition: % is scaled to controls: 0 for no effect and ±100 for the full control effect
# Details: BODIPY lipid droplet fluorescence, 18-24 h, cells fed with added oleic acid; cell number change: measured here: cell count max response; series mostly up to 46.1 µM
# Procedure, shortened: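 Drosophila S3 cells got compounds at several concentrations plus oleic acid (400 uM solution). Laser-scanning cytometry with 488 nm excitation read lipid droplets at 500-530 nm and cells at 575-640 nm. Percent activity was relative to 20 uM Triacsin C.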
# Potency is read from the fitted curve at half-maximal effect.
SMILES,Potency,cell number change [%],"lipid storage change, negative = inhibition"
COc1ccc(C(=O)CSc2nnnn2Cc2ccccc2)cc1,inactive,14.6,–
COCCCNC(=O)COc1cc2c(c3oc(=O)c(C)c(C)c13)CCC(C)(C)O2,inactive,14.5,–
CN1CCN(C(=O)c2ccc(COc3cc(Cl)ccc3Cl)o2)CC1,inactive,0.87,–
COc1ccccc1NC(=O)c1ccc2nsnc2c1,3.66 µM (active),21.1,–
CC(=O)Nc1ccc(NC(=O)C2CC(=O)Nc3nc4ccccc4n32)cc1 (stereo not drawn),inactive,-1.64,–
O=C(CN1C(=O)NC2(CCCCCCC2)C1=O)Nc1ccc(Cl)cc1,inactive,27.1,–
CCOc1cc(/C=N/NC(=O)c2ccncc2)ccc1OC(=O)c1ccccc1,12.6 µM (active),-17.2,–
Cc1cc(C)cc(Nc2cnn(C34CC5CC(CC(CC(=O)O)(C5)C3)C4)c(=O)c2Cl)c1,18.4 µM (active),-2.34,–
O=C(Sc1cccc2cccnc12)c1ccccc1Br,7.31 µM (active),4.44,–
COCCn1c(=O)[nH]c2cc(C(=O)NC(C)C)ccc2c1=O,inactive,2.66,–
COc1ccc(S(=O)(=O)N(C)c2ccc(C(=O)N3CCC(C(N)=O)CC3)cc2)cc1,inactive,-14.8,–
COc1ccc(NC(=O)c2cccc(N3C(=O)C4C5C=CC(C5)C4C3=O)c2)c(OC)c1 (stereo not drawn),inactive,-15.9,–
CCc1nnc(NC(=O)C2CCN(S(=O)(=O)Cc3ccccc3)CC2)s1,inactive,-9.95,–
COc1cccc(NC(=O)c2ccc3nc(C)sc3c2)c1,inactive,0.275,–
CCOC(=O)C1CCN(CC(O)COCc2ccccc2)CC1 (stereo not drawn),inactive,4.71,–
CCOc1ccc(/C=C2\SC(=S)N(CCC(=O)Nc3ccc(C(=O)O)cc3)C2=O)cc1,inactive,8.29,–
COC(=O)C1=C(C)N(C)C(=O)NC1c1ccc(C)cc1 (stereo not drawn),inactive,-10.6,–
Cn1c(SCC(=O)Nc2ccccc2F)nnc1-c1cccs1,inactive,14.3,–
CC(=O)N(Cc1cccnc1)Cc1cc2ccc(C)cc2[nH]c1=O,inactive,-7.01,–
COc1ccc2nc(NNC(=O)c3cc(=O)c4ccccc4o3)sc2c1,5.17 µM (active),1.29,–
O=C(C1CC1)N1CCN(c2ccc(O)cc2)CC1,inactive,22.2,–
O=c1[nH]c(C2CCCN(S(=O)(=O)c3cccc(F)c3)C2)nc2c1nnn2Cc1ccccc1 (stereo not drawn),inactive,10.8,–
COc1ccc(NC2CCCN(C(=O)CSc3ccccc3)C2)cc1 (stereo not drawn),inactive,3.54,–
Cc1nc(C)c(C(=O)OCC(=O)NCc2ccccc2)s1,1.16 µM (active),2.69,–

SMILES,Potency,cell number change [%],"lipid storage change, negative = inhibition"
Cc1ccc(S(=O)(=O)Nc2cccc(-c3ccc4nncn4n3)c2)cc1,–,–,-0.542% [at 0.0737 µM] (inactive)
Cc1ccc(C(C)C)c(OCC(=O)NNC(=O)C(C(C)C)N2C(=O)c3ccccc3C2=O)c1 (stereo not drawn),16.4 µM (active),-20.9,–
NC(=O)Cn1nc([N+](=O)[O-])nc1Oc1ccc(Br)cc1,inactive,-1.14,–
Cn1cccc1P(=O)(c1cccn1C)c1cccn1C,5.17 µM (active),-5,–
CCCCNC(=O)[C@]1(C)CCC[C@@]2(C)C3CC[C@@]4(C)C[C@]3(CCC21)CC4=O (stereo partly drawn),0.651 µM (active),-24.2,–
COc1cc(NC(=O)C2CC(c3c(F)cccc3Cl)=NO2)cc(OC)c1OC (stereo not drawn),11.6 µM (active),-15.1,–
COc1ccc(NS(=O)(=O)c2cc(NC(=O)COc3ccccc3F)ccc2OC)cc1,1.64 µM (active),-1.34,–
Cc1ccc(C(=O)O)cc1S(=O)(=O)N1CCC(C(=O)O)CC1,inactive,-0.135,–
CCN(Cc1ccccc1)Cc1cccc([N+](=O)[O-])c1,inactive,–,–
CCOCCCn1c(SCC(=O)NC(C)(C)C)nc2ccccc2c1=O,inactive,-4.14,–
CC1=C(C(=O)OC(C)C)C(c2ccccc2)NC(=O)N1C (stereo not drawn),inactive,–,–
Cc1ccc(/C=N/n2c(-c3ccccc3)n[nH]c2=S)cc1,inactive,7.92,–
COc1cc(C(=O)NCC(=O)NC(C)CCc2ccccc2)cc(OC)c1OC (stereo not drawn),inactive,-6.74,–
COc1ccc2c(c1OC)C(=O)NC(C)=C(C(=O)OC(C)(C)C)C2O (stereo not drawn),14.6 µM (active),0.147,–
CC1=C(C(=O)NC2CCCc3c2cnn3-c2cc(F)cc(F)c2)OCCO1 (stereo not drawn),inactive,4.32,–
CCOC(=O)[C@H]1[C@H]2COc3ccc(OC)cc3[C@@H]2N2C(=O)c3cc(F)c(F)cc3NC(=O)[C@@]12C,inactive,10.2,–
CN(c1ccccc1)S(=O)(=O)c1cccc(NC(=O)c2ccncc2)c1,inactive,0.47,–
CC(C)Oc1ccc(S(=O)(=O)N2CCOCC2)cc1NC(=O)C1CCCCC1,inactive,17,–
COc1cc(C(=O)NCCN2C(=O)S/C(=C\c3ccc(F)cc3)C2=O)ccc1OCC(=O)N1CCOCC1,inactive,15.3,–
O=C1CCCN1S(=O)(=O)c1ccccc1,inactive,-14.6,–
Cn1c(COc2ccc(Cl)cc2)nnc1SCC(=O)NC1CCCC1,14.6 µM (active),17.9,–
Cc1oc2c(cc(NS(=O)(=O)c3ccc4c5c(cccc35)C(=O)N4)c3ccccc32)c1C(=O)OC(C)C,inactive,10.8,–
O=C1OCCC1Sc1nnc(-c2cccc(Br)c2)o1 (stereo not drawn),20.6 µM (active),-11.2,–
CN1C/C(=C/c2ccncc2)C(=O)/C(=C/c2ccncc2)C1,inactive,15.3,–

SMILES,Potency,cell number change [%],"lipid storage change, negative = inhibition"
O=C(COc1ccc([N+](=O)[O-])cc1)Nc1cc(C(=O)O)cc(C(=O)O)c1,inactive,11.2,–
COc1ccc(CCNS(=O)(=O)c2c(C)[nH]c(C)c2C(=O)N2CCCCC2)cc1OC,inactive,-25.1,–
CS(=O)(=O)Nc1ccc(S(=O)(=O)NCCc2ccccc2)cc1,inactive,–,–
O=C(/C(=C/c1cccc(Cl)c1)c1nc2ccccc2[nH]1)c1ccccc1,9.2 µM (active),-22.6,–
CCOC(=O)Cn1nnc(-c2ccc(OCC(C)C)cc2)n1,inactive,-1.1,–
CCCCCCNC(=O)c1cc(-c2ccco2)nc2ccccc12,inactive,-17.2,–
CC1CCN(C(=O)c2cc(Cl)nc3ccccc23)CC1,inactive,-4.42,–
COc1ccc(N2CCN(C(=O)CSc3ccc(C)cc3)CC2)cc1,inactive,6.76,–
O=c1c2ccccc2nnn1CCN1CCOCC1,inactive,-18.2,–
CCN1C(=O)[C@@H]2[C@@H](c3ccc(-c4ccc(OC)cc4)c(OC)c3)N3CCCC[C@@]3(C(=O)OC)[C@@H]2C1=O,9.2 µM (active),24.8,–
CC(C)COc1ccc(C/C(N)=N/n2cnnc2)cc1,20.6 µM (active),-24.2,–
CCOC(=O)CNC(=O)c1sc(NC(=O)c2ccccc2)nc1C,inactive,-2.79,–
CC(=O)NCCOC(=O)Nc1ccncc1,18.4 µM (active),-23.8,–
Cc1cccc(Cn2c(N(C)CCO)nc3c2c(=O)[nH]c(=O)n3C)c1,inactive,28.6,–
Cc1ccc(S(=O)(=O)N(CC(=O)O)Cc2ccco2)cc1,inactive,0.734,–
Cn1nccc1NC(=O)COCC(=O)O,inactive,11.4,–
Cc1[nH]c2ccccc2c1/C=N/NC(=O)c1cc(C(C)C)[nH]n1,inactive,17.7,–
CCOc1ccc(OCC(=O)Nc2ccc(S(=O)(=O)Nc3cc(C)nc(C)n3)cc2)cc1,inactive,-4.96,–
COC(c1ccccc1)c1nnc(CCC(=O)N2CCN(C3CCCC3)CC2)o1 (stereo not drawn),inactive,22.7,–
C=CCN1C(=O)C(C(C)CC)NC1=S (stereo not drawn),7.31 µM (active),-18.2,–
O=C1CC(c2ccco2)CC(O)=C1C=Nc1ccccc1-c1ccccc1 (stereo not drawn),inactive,5.01,–
NC(=S)N/N=C\c1ccccc1OCc1ccccc1,inactive,0.634,–
CC(C)CC(NC(=O)C1CCC(=O)N1C(=O)OCc1ccccc1)C(=O)NC(Cc1ccccc1)C(N)=O (stereo not drawn),inactive,10.8,–
CN=C1SC(CC(=O)Nc2ccc(F)cc2F)C(=O)N1/N=C/c1ccc(OC(F)F)c(OC)c1 (stereo not drawn),inactive,8.82,–

SMILES,Potency,cell number change [%],"lipid storage change, negative = inhibition"
Cc1cc(C)c2nc(N(CCCN(C)C)C(=O)C3=COCCO3)sc2c1,inactive,-20,–
O=C(O)c1ccc(-n2ccnc2)c([N+](=O)[O-])c1,inactive,9.03,–
CC(C)Cc1nnc(NC(=O)C2CCN(C(=O)c3ccc(F)cc3)CC2)s1,inactive,–,–
CCn1c(C)c(C)c2cc(C(=O)NCCN3CCOCC3)ccc21,inactive,-16.2,–
O=C(NCC(=O)N1CCN(c2ccccc2F)CC1)c1ccc(Br)o1,inactive,–,–
Nc1nc(SCc2ccccc2Cl)nc2nc3c(cc12)CCCC3,inactive,-12.1,–
CCSc1nc(-c2ccccc2)c2cc(Cl)ccc2n1,inactive,-8.68,–
CC1CCCN(S(=O)(=O)c2ccc(NC(=O)CNC3CCCC3)cc2)C1 (stereo not drawn),inactive,-7.89,–
COc1ccc(-c2csc(NC(=O)CN3C(=O)C4CCCCC4C3=O)n2)c(OC)c1 (stereo not drawn),inactive,-28.9,–
NC(=O)NCCCC(=O)O,inactive,-16.4,–
O=C1/C(=N\S(=O)(=O)c2cccs2)C([n+]2ccccc2)=C([O-])c2ccccc21,20.6 µM (active),-19.9,–
Cc1sc2ncn(CC(=O)N3CCCCC3)c(=O)c2c1S(=O)(=O)N1CCC(C)CC1,inactive,18.5,–
CC(=O)Nc1ccc(OCC(O)Cn2c3ccccc3c3ccccc32)c(C)c1 (stereo not drawn),inactive,-16.4,–
COc1ccc(C(=O)Nc2ccc(S(=O)(=O)N3CCCC3)cc2)c(OC)c1,inactive,7.48,–
O=C(Nc1ccc(Cl)cc1N1CCOCC1)C1CC1,inactive,-0.587,–
CCC(=O)NC(=S)Nc1ccc(NC(=O)c2ccc(Br)o2)cc1,–,-10.2,-15.2% [at 9.22 µM] (inactive)
COc1ccc(OC)c(NC(=O)CN(Cc2ccc(Cl)cc2)S(C)(=O)=O)c1,inactive,1.52,–
COc1ccc(CNC(=O)c2noc(C(C)C)c2[N+](=O)[O-])cc1,inactive,2.44,–
NC(=O)Cn1cc(/C=N\NS(=O)(=O)c2cccc([N+](=O)[O-])c2)c2ccccc21,inactive,1.79,–
O=C(NP(=O)(N1CCCC1)N1CCCC1)C1=C(N2CCOCC2)/C(=C/c2cccc([N+](=O)[O-])c2)CC1,inactive,–,–
Cc1ccc(NS(=O)(=O)c2cc(C(=O)N3CCN(C)CC3)ccc2C)cc1C,inactive,–,–
